What all share (assay): NCI-60 one-dose screen, 48 h (100 = growth as untreated, 0 = no growth, -100 = all killed)
Common to all, as to details: 10 µM

Assay [1] relates to HT29 colon.
In assay [2] the test system is SNB-75 CNS.
The test system of assay [3] is SNB-19 CNS.
The test system of assay [4] is U251 CNS.
In assay [5] the test system is PC-3 prostate.
Assay [6] relates to SK-MEL-5 melanoma.
The subject of assay [7] is UACC-62 melanoma.
For assay [8], the system named is LOX IMVI melanoma.
The test system of assay [9] is SK-MEL-28 melanoma.
The subject of assay [10] is SK-MEL-2 melanoma.
The subject of assay [11] is SN12C renal.
Assay [12] concerns UO-31 renal.
Assay [13] relates to TK-10 renal.
The subject of assay [14] is ACHN renal.
Assay [15] relates to CAKI-1 renal.
Assay [16] deals with A498 renal.
For assay [17], the system named is CCRF-CEM leukemia.
Assay [18] has as its system MOLT-4 leukemia.
Assay [19] concerns SR leukemia.

The structures appear in SMILES notation. This is part of a sample that, as a whole, favours compounds with a hit. Of some 83,000 tested, about 20% had one in any assay.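 Activity criterion: percent growth below 10, measured after cells in 96-well plates were exposed to a single compound concentration for 48 hours.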 Values without a mark were called inactive. Active and inactive are the calls of the source.

With `O=C1/C(=C\c2ccccc2)CN(C(=O)c2ccccc2)C/C1=C\c1ccccc1`, the growth was -48.5% (active) in assay [1]; 49.7% in assay [2]; 55.2% in assay [3]; -32.6% (active) in [4]; 6.58% (active) in assay [5]; -22.8% (active) in assay [6]. Further, the growth is -1.94% (active) in assay [7]; -80.3% (active) in [8]; -7.74% (active) in assay [9]; 58.6% in [10]; 5.88% (active) in assay [11]; 43% in assay [12]. Further, the growth was 69.8% in [13]; 3.54% (active) in assay [14]; 33.3% in assay [15]; 45.1% in assay [16]; -0.797% (active) in assay [17]; 2.87% (active) in assay [18]. The growth in [19] is -33% (active).

As to `COc1cc2cc3c(nc2cc1OC)CCN3Cc1ccc(NC(=O)Nc2cc(C(F)(F)F)cc(C(F)(F)F)c2)cc1`, the growth in assay [1] was 76.7%; in assay [2], 69.1%; in assay [3] it was 71.9%; in [4] it was 64.1%; in assay [5], 39.6%; in assay [6], 89.9%. Moreover, the growth in assay [7] was 80.7%; in assay [8] it was 75.4%; in assay [9] it was 98.5%; in [10], 80.2%; in assay [11] it was 74.3%; in [12] it was 57.7%. The growth is 85.6% in [13]; 69.6% in assay [14]; 69.4% in assay [15]; 58.4% in [16]; 51.7% in assay [17]; 36.9% in assay [18]. Besides, in [19], the growth was 55.2%.

In the case of `O=C1Nc2ccccc2C1=NC1CCCCC1`, the growth in assay [1] was 99.2%; in [2], 88.1%; in assay [3] it was 111%; in assay [4], 101%; in [5], 94%; in [6], 94.3%. In addition, the growth in assay [7] is 105%; in [8] it was 87.5%; in assay [9], 115%; in assay [10], 88.6%; in [11] it was 107%; in [12], 55.5%. For the same compound, the growth in assay [13] is 107%; in assay [14] it was 97.9%; in [15] it was 79.3%; in assay [16], 109%; in [17], 108%; in assay [18], 111%.

Regarding `Cc1cc(=O)[nH]c(N/N=C/c2ccccc2O)n1`, the growth in [1] was 46.1%; in assay [2], 89%; in assay [3], 76.9%; in assay [4], 45.9%; in assay [5] it was 67.4%; in assay [6] it was 90.8%. Further, the growth in [7] was 92.3%; in assay [8] it was 59.5%; in assay [9] it was 86.3%; in assay [10] it was 73.9%; in assay [11], 86.2%; in assay [12], 43.6%. Moreover, the growth in assay [13] was 97.3%; in assay [14], 59.8%; in assay [15] it was 82.3%; in assay [16], 108%; in assay [17], 35%; in assay [18] it was 67.3%. For the same compound, in [19], the growth was 26.8%.

Consider `Cc1cc2c(C)c3cc(C)c(N)cc3nc2cc1N`, for which the growth in assay [1] is -25.5% (active); in assay [2] it was 21.8%; in assay [3], 18.3%; in assay [4], 14.9%; in assay [5], 7.77% (active); in assay [6], 19.8%. Moreover, the growth was 24.2% in assay [7]; 4.46% (active) in assay [8]; 38.9% in [9]; -18.1% (active) in [10]; 12.5% in [11]; 7.87% (active) in assay [12]. In addition, the growth in assay [13] is -4.14% (active); in [14] it was 9.76% (active); in [15] it was 14.8%; in assay [16], -5.82% (active); in assay [17], 6.08% (active); in [18], -7.23% (active). Also, the growth in assay [19] was -24.3% (active).

Turning to `Nc1c(C(=O)Nc2cccc3ccccc23)sc2nc3c(cc12)C(=O)CCC3`, the growth is 8.98% (active) in [1]; 20.7% in assay [2]; 55.3% in [3]; 15.2% in [4]; 22.6% in [5]; 12.2% in [6]. Besides, the growth in assay [7] is 43.2%; in assay [8], 29.7%; in assay [9], 42.8%; in assay [10], 35.5%; in assay [11], 30.8%; in assay [12], 53%. Besides, the growth is 74.7% in [13]; 34.5% in assay [14]; 23.2% in [15]; -17.6% (active) in [16]; 7.9% (active) in assay [17]; 11.1% in [18]. In assay [19], the growth is 4.39% (active).

With `Nc1ccc2c(c1)C1(CCC2)NC(=O)NC1=O` (stereo unspecified), the growth in [1] is 104%; in assay [2], 90.2%; in assay [3], 96.6%; in assay [4] it was 91.5%; in [5], 92%; in assay [6], 98.6%. In addition, the growth in assay [7] was 106%; in [8], 97.7%; in assay [9] it was 113%; in assay [10], 99.7%; in [11], 97.3%; in assay [12], 93.3%. The growth in assay [13] is 109%; in assay [14], 101%; in assay [15] it was 95.7%; in assay [16], 101%; in assay [17], 96.9%; in [18], 98.8%. In assay [19], the growth is 89.7%.

`COc1ccc2c(c1)O/C(=C\c1ncc([N+](=O)[O-])n1C)C2=O`: the growth is -13.6% (active) in [1]; 3.5% (active) in assay [2]; 2.04% (active) in [3]; -12.6% (active) in assay [4]; 7.52% (active) in [5]; -94.2% (active) in assay [6]. Further, the growth is -85.1% (active) in assay [7]; -29.2% (active) in [8]; -31.9% (active) in assay [9]; -54.5% (active) in assay [10]; -8.55% (active) in [11]; -39.2% (active) in [12]. For the same compound, the growth in assay [13] is -27.3% (active); in [14], 0.77% (active); in [15] it was -26.7% (active); in assay [16], -77.7% (active); in assay [17], 4.88% (active); in [18], 2.86% (active). Also, the growth in [19] is 7.55% (active).

The values are drawn from PubChem BioAssay (NCI).
